# High-throughput results (PubChem BioAssay)
# Sampled rows, rich in hits. Any-hit rate of the full collection: about 2.4%.
# D2 PAM-1 – HTS Assay for Positive Allosteric Modulators of the Human D2 Dopamine Receptor: Primary Screen for Potentiators; 340,000 compounds, 0.34% hits; potentiation, % at 10 µM; D(2) dopamine receptor (Homo sapiens), P14416; HEK293 T-REx D2, calcium flux, EC20 dopamine potentiation;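 active = potentiation over 3 SD above the plate norm, cut at about 30% in these data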; also: 0% is about no effect
# Target sequence (P14416 whole entry, looked up): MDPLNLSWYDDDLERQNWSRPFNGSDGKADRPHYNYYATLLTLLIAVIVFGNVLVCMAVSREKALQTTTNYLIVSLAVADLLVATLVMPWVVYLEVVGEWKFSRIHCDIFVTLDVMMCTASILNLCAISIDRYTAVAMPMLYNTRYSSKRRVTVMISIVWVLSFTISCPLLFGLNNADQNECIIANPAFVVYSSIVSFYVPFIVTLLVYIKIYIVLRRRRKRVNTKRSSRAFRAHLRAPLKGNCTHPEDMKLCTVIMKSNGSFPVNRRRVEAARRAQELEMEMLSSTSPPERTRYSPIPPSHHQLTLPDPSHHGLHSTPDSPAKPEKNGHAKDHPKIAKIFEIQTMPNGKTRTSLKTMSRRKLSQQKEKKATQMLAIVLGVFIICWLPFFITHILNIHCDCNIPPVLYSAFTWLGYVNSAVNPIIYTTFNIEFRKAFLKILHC
#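 Tetracycline-induced HEK293 T-REx cells force-coupled to calcium signalling expressed D2; compounds were pin-added after a 10 s baseline, read kinetically 180 s, then an EC20 dopamine challenge followed with a further 180 s calcium read.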
# D2 antagonist – HTS Assay for Allosteric Antagonists of the Human D2 Dopamine Receptor: Primary Screen for Antagonists; D(2) dopamine receptor (Homo sapiens), P14416; HEK293 TREx D2 cells, calcium flux, dopamine EC80; inhibition, % at 10 µM; 340,000 compounds, 2% hits; AID 485344, 2010; in the data active = inhibition above about 30%; inactive = below that, where a call was filed; also: 0% is about no effect
#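 Calcium mobilization kinetics were recorded at 1 s intervals in tetracycline-induced HEK293 T-REx D2 cells, first for 180 s after compound addition and then 180 s after EC80 dopamine.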
# D2 PAM-2 – Beta-Arrestin HTS for Positive Allosteric Modulators of the Human D2 Dopamine Receptor: Potentiators. D(2) dopamine receptor (Homo sapiens), P14416. DiscoveRx D2 beta-arrestin cells, luminescence, 90 min; 100% = 57 uM dopamine signal. potentiation, % (no concentration beside the values). 360,000 compounds, 0.23% hits. AID 624464, 2012; in the data active = potentiation above about 50%
#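 D2 cells co-treated with compound plus 50 nM dopamine (EC20) for 90 min at 37 deg C to detect potentiation. Beta-arrestin recruitment was read as enzyme-fragment luminescence after 1 h at ambient temperature. Full response was set by 57 uM dopamine.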
# B2AR arrestin – qHTS assay of beta-arrestin-biased ligands of beta2-adrenergic receptor; beta-arrestin recruitment to beta2AR, cell-based reporter; Potency, µM (titrated, usually from 46.1 µM), without a hit: top-dose activation, actives largely listed as activators; Beta-2 adrenergic receptor (Homo sapiens), P07550; 330,000 compounds, 0.02% hits; active = well fitted activation curve with a large enough effect;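 also: potency is read from the fitted curve at half-maximal effect; 0% = DMSO controls and full agonism = EC100 isoproterenol or metaproterenol; nearly all actives have a fitted effect of over 65% in size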
# D2 ag-1 – HTS Assay for Allosteric Agonists of the Human D2 Dopamine Receptor: Primary Screen for Agonists. HEK293 T-REx D2 cells, calcium flux agonist mode. activation, % at 2 µM. 340,000 compounds, 0.53% hits. AID 485358, 2010. D(2) dopamine receptor (Homo sapiens), P14416;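 active = activation over 3 SD above normal in the single-dose calcium agonist read, cut at about 30% in these data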; also: 0% is about no effect
#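 Agonism is scored from calcium flux in a force-coupled, inducible HEK293 cell line expressing D2, read kinetically for 180 s after compound addition against dopamine controls.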
# D2 ag-2 – Beta-Arrestin HTS for Positive Allosteric Modulators of the Human D2 Dopamine Receptor: Agonists; activation, % (concentration not given with the values); DiscoveRx PathHunter D2 beta-arrestin, luminescence, 90 min; 100% = 57 uM dopamine signal; 360,000 compounds, 0.084% hits; D(2) dopamine receptor (Homo sapiens), P14416; in the data active = activation above about 40%
#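 DiscoveRx PathHunter D2 beta-arrestin cells (2,100/well) attached overnight, then compound-stimulated 90 min at 37 C in HBSS/10 mM HEPES/0.1% Tween-20 buffer; beta-galactosidase complementation read by luminescence after 1 h at ambient temperature. Dopamine 57 uM final (EC100) as control.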
# Starred values were filed as active, the others as inactive; ? = inconclusive; · = no result given.
SMILES,D2 PAM-1,D2 antagonist,D2 PAM-2,B2AR arrestin,D2 ag-1,D2 ag-2
COc1ccc(C(CNC(=O)COc2ccc(Cl)c(C)c2)N2CCCCC2)cc1 (stereo not drawn),-27.2,36.5*,-34.0,0.5%,0.4,-0.3
O=C(NC1=NCCS1)c1cccc(S(=O)(=O)N2CCOCC2)c1,-8.3,34.5*,-4.2,0.3%,-0.3,0.3
COc1ccc(-c2cc3nc(NCCN4CCCC4)n(C)c(=O)c3s2)cc1OC,·,·,-16.1,·,·,4.8
CCCOc1ccc(CSc2nnc(CCC)n2N)cc1,2.0,0.4,-0.9,0.0%,-0.2,-2.6
Cc1[nH]c2ccccc2c1C(=O)CN1CCN(C2CCCCC2)CC1,-42.6,58.2*,·,-0.8%,-0.5,·
Clc1ccc(OCCSc2nnnn2C2CCCCC2)cc1,-6.8,34.4*,-12.3,0.0%,0.3,-1.9
O=C(CSc1nnc(-c2cccc(F)c2)o1)N1CCCC1,-0.2,32.2*,-4.3,0.4%,-0.2,-3.5
CCN(CC)CCNC(=O)c1ccc(NC(=O)c2c(C)nn(-c3ccc(F)cc3)c2Cl)cc1,-12.4,40.9*,-16.3,-0.3%,0.1,-2.6
COc1ccccc1OCC(=O)Nc1ccc2c(c1)OCO2,-0.1,32.3*,-7.1,0.1%,0.3,-7.5
COc1ccc(-c2csc(N(Cc3ccco3)C(=O)c3cccs3)n2)cc1,2.0,-11.7,-16.2,-0.9%,0.8,-7.3
CC/C(=N/Nc1cccc(C)c1)c1cnnc(SC)n1,-5.7,7.4,-5.8,-0.1%,-1.5,-0.1
CC1=CN(S(=O)(=O)c2ccc(C)cc2)C[C@@H]2c3ccccc3N(S(=O)(=O)c3ccc(C)cc3)[C@H]12,·,·,-3.7,0.3%,·,-4.4
CCc1ccc(NC(=O)COc2cccc(-n3cnnn3)c2)cc1,-28.8,36.9*,-8.7,0.1%,0.4,-1.7
Cc1[nH]nc2c1C1(CCOCC1)C(C#N)=C(N)O2,-3.4,6.4,-0.2,-0.8%,0.6,-4.9
Cc1ccc(NC(=O)CCNCc2ccco2)cc1S(=O)(=O)N(C)C,-10.1,33.6*,-20.9,-0.5%,-6.4,1.7
O=C(CCN1CCN(c2ccccc2)CC1)NNC(=O)c1ccccc1,·,·,-11.7,·,·,4.0
C=CCSc1nnc(-c2ccc([N+](=O)[O-])cc2)o1,1.8,0.2,-1.0,-0.7%,-0.6,?
CCOCc1cc(CN2CCN(c3ccccc3OC)CC2)c(O)c2ncccc12,-8.6,·,·,·,-1.0,·
O=S1(=O)C=CC(Sc2nc3ccccc3[nH]2)C1 (stereo not drawn),-2.1,-2.6,-1.9,4.8%,-1.7,-3.5
CCOC(=O)C1(CCc2ccccc2)CCN(C(=O)CN2CCOC2=O)CC1,13.0,37.0*,-1.0,-0.8%,-0.5,-1.6
Cc1cc(C=O)sc1[B-](F)(F)F,·,·,·,·,·,-1.9
COC(=O)[C@@H]1C[C@@H]2CC[C@@H](O)C[C@@H]2N1Cc1ccc(OC)cc1,8.5,39.2*,-3.6,-0.8%,0.7,-2.3
CC(C)(C)C(=O)NC1CCN(C(=O)N2CCCC2)CC1,·,32.4*,5.4,-0.5%,0.8,1.9
CCOc1ccc2oc(C(=O)N3CCN(c4ccccn4)CC3)c(C)c2c1,-6.4,-3.1,-14.6,0.1%,0.6,-2.8
Cc1cc2c(N=O)c(NO)ccc2[nH]1,·,·,63.2*,0.0%,·,14.7
O=C(Cn1cnc2c(nnn2Cc2ccc(F)cc2)c1=O)NC1CCCC1,-2.1,4.7,-4.0,-0.1%,-0.5,0.0
